HCV inh: inhibitors of hepatitis C virus infection; actives 3.4% (n = 340,000); Potency, µM (top dose mostly 41.8 µM), for the others: top-dose activity change, negative = inhibition, actives largely listed as inhibitors; AID 651820; Huh7.5.1 HCVcc-Cre infection, luciferase reporter, 44 h; active = well fitted inhibition curve with a large enough effect; inconclusive = small, poorly fitted or top-dose-only effect, or another doubt; inactive = no such curve, though single readings can be large or run the other way
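Seed cells (1,000/well) for 4 h; treat with compound and infect with HCVcc-Cre, moi about 0.5. Incubate 44 h, then detect luciferase activity.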
Vaccinia Venus: vaccinia inhibition (Venus reporter); Vaccinia virus Venus reporter expression, fluorescence; Potency, µM (highest dose often 36.5 µM), for inactives: top-dose activity change, negative = inhibition, most hits filed as inhibitors; actives 0.46% (n = 330,000); AID 720580; calls by dose curve; tested in A549 cells; note: nearly all actives have a fitted effect of over 30% in size
VACV mCherry inh: inhibitors of vaccinia virus infection (mCherry reporter signal) | actives 0.63% (n = 310,000) | AID 720579 | Vaccinia virus mCherry reporter infection, fluorescence | Potency, µM (series often up to 36.5 µM), inactives show top-dose activity change, negative = inhibition, hits mostly inhibitors; calls by dose curve; tested in A549 cells; note: nearly all actives have a fitted effect of over 35% in size
An asterisk follows results filed as active; i = inactive; u = inconclusive; x = no result shown; [ ] = remark or other dose. Shown are actives, neighbours in structure and some others; about 3.3% of the full set was active somewhere. % is set by controls: 0 for no effect and ±100 for the full control effect; potency is the fitted concentration of half-maximal effect.

SMILES | HCV inh | Vaccinia Venus | VACV mCherry inh
Cc1cc(-c2ccnc(-n3ncc(C(=O)NCCc4cccnc4)c3C)n2)c(C)s1 | x | -27% | -13%
Cc1[nH]c2c(F)cccc2c1CC(=O)NCCN1Cc2ccccc2OC(C)C1 (stereo not drawn) | x | -12% | -11%
O=C(NC[C@H]1CCCO1)c1cccc2c1C(=O)c1ccc(-c3ccc(F)cc3OCc3ccccc3)cc1S2(=O)=O | 10µM* | u | u
CCCCn1c(N)c(N(C)C(=O)c2cc3c(F)cccc3s2)c(=O)[nH]c1=O | 3% | -6% | -8%
CN(C)c1ccc(C(=S)Nc2ccccc2)cc1 | 5% | -28% | u
COC(=O)c1cc(C(=O)OCC(=O)N(C)C2CCS(=O)(=O)C2)cc([N+](=O)[O-])c1 (stereo not drawn) | 6% | 2% | -5%
Cn1cccc1/C=C1\CCC/C(=C\c2cccn2C)C1=O | 13µM* | x | x
O=C(Nc1cccnc1)c1ccc(CN2CCc3ccccc3C2)cc1 | 4.5µM* | x | x
O=C(c1ccc2c(c1)OCO2)c1cn(Cc2ccc(Cl)cc2)c2ccc(F)cc2c1=O | x | -18% | -20%
Cc1c(C(=O)Nc2ccc(F)cc2)oc2ccc(S(=O)(=O)N3CC(C)CC(C)C3)cc12 (stereo not drawn) | u | -6% | -3%
O=C(/C=C/c1cccs1)Nc1ccc(N2CCOCC2)c(S(=O)(=O)Nc2ccccc2Cl)c1 | u | -16% | -28%
COc1ccccc1CCC(=O)Nc1cccc(S(=O)(=O)N2CCOCC2)c1 | u | -16% | -27%
O=C(COC(=O)c1ccc(O)cc1)Nc1ccc(S(=O)(=O)N2CCOCC2)cc1 | -1% | x | x
CCCc1cc(OC)c2c(c1)OCO2 | x | -11% | -18%
CCN1C(=O)[C@H]2[C@@H](c3ccc(-c4ccc(F)cc4)c(OC)c3)N3CCC[C@@]3(C(=O)OC)[C@H]2C1=O | 3.2µM* | -23% | u
O=C(C1CCC(CNS(=O)(=O)c2ccccc2)CC1)N1CCCCC1 (stereo not drawn) | -15% | -2% | 14%
CCOc1ccc2nc(N3CCN(C(=O)CS(=O)(=O)c4ccc(F)cc4)CC3)sc2c1 | x | u | -28%
O=C1Nc2ccccc2C12OCC1(CO2)COC2(OC1)C(=O)Nc1ccccc12 (stereo not drawn) | -17% | -7% | -21%
CCC12C(=O)C(CC)(C(c3ccccc3)=C1c1ccccc1)[C@@H]1C(=O)N(c3ccccc3)C(=O)C12 (stereo partly drawn) | 14µM* | -11% | -12%
OCCN1CCN(Cc2ccc3c(c2)CN(Cc2cnc(-c4ccccc4)s2)CCO3)CC1 | x | -5% | -11%
Cc1cccc(-c2nc3c4ccccc4nc(N4CCN(c5cccc(Cl)c5)CC4)n3n2)c1 | x | -9% | -15%
O=C(CNC(=O)C1CCCCC1)OCC(=O)c1ccc2c(c1)CCC2 | x | -11% | 31%
COc1ccc(CNC(=O)CSc2nc(SC)ns2)cc1 | 10% | x | x
COc1ccc(OC)c(Nc2nc(NCCO)c3ccccc3n2)c1 | u | -30% | -22%
COc1ccc(CN2CCN(C(=O)C3CCC(CNS(=O)(=O)c4ccccc4)CC3)CC2)c(OC)c1OC (stereo not drawn) | 3.5µM* | -15% | i
SMILES | HCV inh | Vaccinia Venus | VACV mCherry inh
COc1ccc(NC(=O)CSCC(=O)N2c3ccccc3CCc3ccccc32)cc1 | 2% | -22% | -9%
Cn1c(=O)c(=O)n(C)c2cc(NC(=O)c3cccc(F)c3)c(Cl)cc21 | x | -6% | -14%
COc1ccc(-c2cn(-c3ccccc3)c(=S)[nH]2)cc1OC | 10µM* | x | x
CCN(CC)S(=O)(=O)c1ccc(C(=O)NCCc2cc3c(OC)ccc(OC)c3[nH]c2=O)cc1 | u | -8% | -16%
COc1cc(C(=O)NC(=S)Nc2ccccc2N2CCCC2)cc(OC)c1OC | 11µM* | 0%[7.34 µM] | i[7.34 µM]
CCOC(=O)c1c(-c2ccccc2)c2cc(OC)ccc2n1CCCN(C)C | 14µM* | x | x
O=C(c1cc2ccccc2o1)N1CCN(c2ccccn2)CC1 | 2% | 5% | -12%
COc1ccc(C(=O)NC(=S)Nc2ccccc2N2CCOCC2)cc1Br | 16µM* | -8% | 0%
O=C1CCC[C@@H]2CC(Nc3ccccc3)C[C@@H]3CCN1[C@H]23 (stereo partly drawn) | x | -7% | -12%
Clc1ccc(Cn2cc3c(n2)-c2cc4ccccc4n2C3)cc1 | x | -8% | 23%
COc1ccc(NS(=O)(=O)c2cccc(NC(=O)c3ccc(Cl)nc3)c2)cc1 | 2.8µM* | u | -11%
Cc1csc(C(C)N(C)C(=O)c2cc(NC(=O)C3CCC3)c3c(c2)nc(-c2ccncc2)n3C)n1 (stereo not drawn) | x | -11% | i
O=C(CSc1nc(-c2ccco2)cc(C(F)(F)F)n1)Nc1ccc(C(=O)N2CCOCC2)cc1 | 10µM* | -23% | x
Cc1cc(C)c2c(n1)nn1c(C)c(CCC(=O)NCc3ccccc3Cl)c(C)nc21 | x | -9% | 10%
O=C(N/N=C(\Cc1ncc[nH]1)c1ccccc1)c1cccnc1 | u | u | 11µM*
COc1cc(C(=O)NC(=S)Nc2ccc3c(c2)C(=O)N(C)C3=O)cc(OC)c1OC | 10µM* | -1% | -10%
CC(CNS(=O)(=O)c1ccc(Cl)cc1)n1cncn1 (stereo not drawn) | -8% | 1% | -14%
CC(C)Nc1ccc(C(CC(N)=O)NC(=O)Cc2ccc(Cl)cc2)cc1[N+](=O)[O-] (stereo not drawn) | 18% | -13% | i

Screening data as filed in PubChem BioAssay.
